Screens (PubChem BioAssay)
PPC-1+TRAIL kill: compounds killing PPC-1 cancer cells with TRAIL present, primary screen, TRAIL potentiator project, ATPLite luminescence, uHTS; PPC-1 cells + TRAIL, ATPLite viability luminescence; cell killing (% activity), % at 4 µM or 5 µM; actives 0.41% (n = 220,000); AID 1443, 2008;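 active = cell killing above 50% in the first pass at 4 µM, then a duplicate retest at 5 µM averaging 50% or more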;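 also: plate controls were cells with TRAIL plus DMSO for no effect and medium-only wells lacking cells for full effect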
SENP8 block-1: SENP8 protease inhibitors, primary screen, biochemical, luminescence | inhibition, % at 10 µM | actives 1.2% (n = 330,000) | purified SENP8, Z-RLRGG-aminoluciferin cleavage | Sentrin-specific protease 8 (Homo sapiens), Q96LD8; in the data active = inhibition above about 50%
Target sequence (Q96LD8 whole entry, looked up): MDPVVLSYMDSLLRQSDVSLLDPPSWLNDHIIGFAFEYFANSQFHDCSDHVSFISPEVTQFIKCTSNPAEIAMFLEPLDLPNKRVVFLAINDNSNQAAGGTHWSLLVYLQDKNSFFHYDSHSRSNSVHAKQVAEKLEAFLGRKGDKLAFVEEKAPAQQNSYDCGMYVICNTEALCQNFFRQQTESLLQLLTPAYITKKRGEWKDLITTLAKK
SENP6 block: SENP6 protease inhibitors, primary screen, biochemical, luminescence, uHTS; actives 1.8% (n = 330,000); Recombinant SENP6 catalytic domain, aminoluciferin luminescence; inhibition, % at 10 µM; AID 2599, 2010; Sentrin-specific protease 6 (Homo sapiens), Q9GZR1;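 active = inhibition above about 50% at the single tested dose, limit read from the data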;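 also: plate controls were DMSO wells with enzyme for no effect and DMSO wells lacking enzyme for full effect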
SENP8 block-2: human SENP8 protease inhibitors, primary screen, biochemical, fluorescence, Nedd8 protein substrate, uHTS. recombinant SENP8. AID 602440, 2012. actives 0.64% (n = 360,000). inhibition, % at 20 µM; in the data active = inhibition mostly above about 40%, no sharp cut-off; inactive = mostly below about 27%
SENP7 block: SENP7 protease inhibitors, primary screen, biochemical, luminescence, uHTS; recombinant SENP7, Z-RLRGG-aminoluciferin luminescence, 40 min; Sentrin-specific protease 7 (Homo sapiens), Q9BQF6; actives 1.5% (n = 330,000); inhibition, % at 5 µM;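 active = inhibition above about 50% at the single test dose, limit read from the data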;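 also: plate controls were DMSO with enzyme for no effect and no enzyme buffer wells for full effect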
TRAIL sens C8: viability loss with TRAIL in NB7+C8 cells, primary screen, TRAIL sensitizer project, cell-based, ATPlite luminescence; AID 624354, 2012; inhibition (viability loss, TRAIL sensitization), % at 10 µM; actives 1% (n = 360,000);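 active = compounds causing at least 50% loss of cell viability in the single-dose screen, relative to plate controls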
SENP8 conf: SENP8 protease inhibitors, retest, confirmation, biochemical, luminescence, single concentration | shares compounds with SENP7 block | Recombinant SENP8, Z-RLRGG-aminoluciferin luminescence, 60 min | inhibition, % at 12.5 µM | actives 40% (n = 6,200) | AID 488912, 2010;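 active = mean inhibition across replicates above about 50%, limit read from the data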
SENP6 confirm: SENP6 protease inhibitors, confirmation, biochemical, luminescence, single concentration | inhibition, % at 12.5 µM | AID 488915, 2010 | shares compounds with SENP7 block | recombinant SENP6, Z-RLRGG-aminoluciferin luminescence | actives 58% (n = 6,200)
SENP7 confirm: SENP7 protease inhibitors, retest, confirmation, biochemical, luminescence, single concentration | shares compounds with SENP7 block | recombinant SENP7, Z-RLRGG-aminoluciferin luminescence, 40 min | inhibition, % at 12.5 µM | actives 69% (n = 6,200)
Casp3 SENP sel: caspase-3 protease inhibitors, confirmation, selectivity assay for SENP inhibitor project, biochemical, single concentration; actives 60% (n = 6,200); AID 488918, 2010; shares compounds with SENP7 block; purified caspase-3, Z-DEVD-aminoluciferin luminescence, 60 min; inhibition, % at 12.5 µM;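 active = mean inhibition above about 50%, limit read from the data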;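 also: plate controls were enzyme with DMSO for no effect and wells without caspase-3 for full effect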
Target sequence (P42574 28-227 limits assumed): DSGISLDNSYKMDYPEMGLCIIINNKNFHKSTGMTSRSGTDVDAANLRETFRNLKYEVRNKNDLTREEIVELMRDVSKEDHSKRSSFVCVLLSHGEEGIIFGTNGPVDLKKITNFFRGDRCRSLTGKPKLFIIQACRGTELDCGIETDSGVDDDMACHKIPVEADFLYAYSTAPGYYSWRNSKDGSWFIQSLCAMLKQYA
Luc interf: interferes with luciferase luminescence in SENP counter-screen | inhibition, % at 12.5 µM | Pre-incubated SENP8/Z-RLRGG-aminoluciferin, luciferase luminescence interference | AID 488919 | shares compounds with SENP7 block | actives 39% (n = 6,200);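 active = mean inhibition above about 50% when retested at one dose, limit read from the data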;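 also: plate controls were DMSO wells with completed reaction for no effect and substrate without enzyme for full effect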
Starred values were filed as active, the others as inactive; nt = no result given. The list is not random: actives were taken first. Their share in the collection is about 3%.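 The calls were made as follows, unless noted: active = mean inhibition above about 50% in the one-dose retest (limit read from the data); inactive = the rest.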

SMILES	PPC-1+TRAIL kill	SENP8 block-1	SENP6 block	SENP8 block-2	SENP7 block	TRAIL sens C8	SENP8 conf	SENP6 confirm	SENP7 confirm	Casp3 SENP sel	Luc interf
O=C1Nc2ccc(Br)cc2/C1=C/C(=O)c1ccc2c(c1)OCO2	3.7	1.2	-0.8	-10.0	-4.6	37.7	nt	nt	nt	nt	nt
COc1ccc(NC(=O)c2ccc(-c3ccccc3Cl)o2)cc1	19.5	69.0*	74.6*	6.4	52.0*	8.7	47.5	64.3*	86.1*	48.7	5.3
COc1ccc(-c2cn3cc(C(F)(F)F)cc(Cl)c3n2)cc1	27.6	-3.1	-4.4	-442.0	-3.1	38.6	nt	nt	nt	nt	nt
CCN(c1ccccc1)S(=O)(=O)c1ccc(Cl)c(NC(=O)CSc2n[nH]c(N)n2)c1	17.4	-9.6	-16.2	20.0	-5.9	-5.4	nt	nt	nt	nt	nt
Cc1cc(-c2csc(Nc3ccccn3)n2)ccc1F	nt	58.9*	75.5*	12.2	67.3*	25.5	49.7	75.6*	91.9*	37.3	40.4
Oc1ccc(-c2csc(Nc3ccccn3)n2)cc1	nt	81.6*	84.9*	2.0	62.2*	11.9	91.2*	87.2*	94.9*	54.3*	87.8*
CCOC(=O)C1=C(CC)Nc2ccccc2N=C1NC(=O)c1cc(S(=O)(=O)N2CCOCC2)ccc1C	nt	-0.2	6.8	-7.7	6.8	5.4	nt	nt	nt	nt	nt
CCOC(=O)Cn1c(C)nc2c(C(=O)OCC)sc(C)c2c1=O	14.3	2.4	-22.1	-241.4	1.8	-1.9	nt	nt	nt	nt	nt
Cc1noc(C)c1COC(=O)C1CCN(S(=O)(=O)c2c(Cl)cccc2Cl)CC1	nt	-11.3	-12.4	1.3	-0.2	11.7	nt	nt	nt	nt	nt
CCOc1ccccc1NC(=O)C1CCN(c2ccc(S(=O)(=O)N3CCCC3)cc2)CC1	8.1	7.0	1.1	-4.4	-2.9	0.7	nt	nt	nt	nt	nt
CSc1cccc(NC(=O)Nc2ccc(Cl)cc2)c1	32.8	-1.4	-18.5	23.0	-0.3	3.1	nt	nt	nt	nt	nt
C/C(=N/OC(=O)c1ccc(F)cc1)c1ccc(C)cc1	14.8	55.4*	60.4*	19.9	71.0*	-2.9	12.5	8.0	17.6	17.4	5.3
Cc1nc(N2CCN(S(=O)(=O)c3cccs3)CC2)c2c(-c3ccccc3)c(C)sc2n1	nt	nt	nt	-5.8	nt	5.9	nt	nt	nt	nt	nt
O=C(/C=C/c1ccc2c(c1)OCCCO2)c1ccccc1O	16.5	80.8*	87.5*	22.0	84.3*	39.3	91.4*	92.6*	92.3*	57.0*	25.7
S=C1Nc2ccccc2CS1	nt	nt	nt	18.7	nt	-11.2	nt	nt	nt	nt	nt
C=CCNC1=C(Cl)C(=O)c2ccccc2C1=O	39.2	20.6	59.0*	72.0*	16.6	16.5	20.5	50.0*	18.8	31.0	8.8
N/C(=N/OC(=O)c1ccccc1Cl)c1nonc1N	8.6	95.9*	96.9*	-1.0	98.5*	6.4	99.8*	100.8*	103.5*	99.2*	97.5*
CCOC(=O)C1CCN(C(=O)c2ccccc2CCc2ccccc2)CC1	nt	-1.5	-5.1	6.8	-6.9	3.0	nt	nt	nt	nt	nt
N/C(=N\OC(=O)c1ccccc1F)c1cccc([N+](=O)[O-])c1	nt	34.1	13.1	19.3	63.6*	8.7	24.2	43.7	77.6*	51.2*	43.3
CCOc1ccc(-c2c(C(=O)N/N=C/C3CC=CCC3)nnn2-c2nonc2N)cc1 (stereo not given)	nt	-11.1	-12.4	11.1	-16.1	-9.0	nt	nt	nt	nt	nt
CC(=O)N(C)c1ccc(N=Cc2cc3c(cc2[N+](=O)[O-])OCO3)cc1	nt	17.8	41.5	-132.5	12.6	2.6	nt	nt	nt	nt	nt
Cc1ccnc(Nc2nc(-c3ccc(F)cc3)cs2)c1	nt	20.0	62.6*	-2.3	39.3	35.1	16.6	44.2	75.7*	18.5	10.7
C/C(=N/NC(=O)c1ccccn1)c1ccco1	32.8	62.5*	66.6*	3.4	1.9	54.2*	76.3*	67.0*	90.1*	92.2*	70.6*
Cc1nc(C)c(-c2csc(Nc3ccccn3)n2)s1	nt	61.4*	74.1*	-17.3	54.1*	20.4	37.1	65.0*	87.9*	46.2	67.5*
CCCCOc1ccc(C(=O)Nc2ccncc2)cc1	19.6	42.5	57.0*	13.0	37.6	24.9	45.1	40.2	77.0*	52.2*	22.1
SMILES	PPC-1+TRAIL kill	SENP8 block-1	SENP6 block	SENP8 block-2	SENP7 block	TRAIL sens C8	SENP8 conf	SENP6 confirm	SENP7 confirm	Casp3 SENP sel	Luc interf
CC1CC(=O)Nc2ccc([N+](=O)[O-])cc2N1C (stereo not given)	-9.6	2.1	0.0	13.8	-1.3	0.3	nt	nt	nt	nt	nt
O=C(O)c1cc(-c2ccc(/C=C3/SC(=S)N(Cc4ccccc4)C3=O)o2)ccc1Cl	42.6	nt	nt	28.5	nt	7.8	nt	nt	nt	nt	nt
N/C(=N\OC(=O)c1ccc(Cl)cc1Cl)c1ccc(Cl)cc1	17.8	36.7	61.7*	18.1	54.2*	87.5*	13.1	34.7	69.1*	47.7	36.3
O=C(Nc1cccnc1)c1ccccc1Oc1ccccc1	2.9	2.9	-11.2	27.1	0.5	14.6	nt	nt	nt	nt	nt
CCS(=O)(=O)Nc1ccc(-c2nc3cccnc3s2)cc1	27.0	63.9*	72.6*	-401.8	52.9*	-15.2	74.8*	72.8*	94.3*	85.9*	77.7*
O=C(CSC1=NNC(c2ccccn2)S1)Nc1cccc(Cl)c1 (stereo not given)	-1.4	-7.7	-11.1	24.8	8.0	-12.3	nt	nt	nt	nt	nt
O=C(Nc1ccc2c(c1)OCO2)c1nn(-c2ccccc2)c(=O)c2ccccc12	11.9	-5.6	-17.2	31.4	2.6	10.0	nt	nt	nt	nt	nt
O=c1ccnc(SCCc2ccccc2)[nH]1	nt	-9.6	-20.7	13.4	-13.0	-9.4	nt	nt	nt	nt	nt
Cc1cc(C(=O)Nc2ccc(C(=O)O)cc2)c(C)o1	nt	68.4*	80.4*	6.9	73.7*	-8.8	-6.0	61.3*	87.7*	91.3*	65.0*
